Each compound was assayed on HFF (assay: cell viability relative to DMSO control; higher = less cytotoxic). Details: 1 µM; 72 h.
Description: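 Single-dose cytotoxicity screen of the MMV Pandemic Response Box at 1 uM on human foreskin fibroblasts (HFF), 72 h at 37 C. Viability measured by MTT (OD 550 nm) and normalised to the DMSO control (% survival).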

Row | Compound | cell viability
1 | CC(C)Oc1cccc(NC(=O)c2ccccc2C(F)(F)F)c1 | 70.5%
2 | Nc1c(C(=O)NCc2ccco2)c2nc3ccccc3nc2n1CCN1CCCCC1 | 64.1%
3 | O=C(NC12CC3CC(CC(C3)C1)C2)c1cc2ccccc2[nH]1 | 83.6%
4 | C[N+]1(C)CCCC(OC(=O)C(O)(c2ccccc2)c2ccccc2)C1 (stereo not drawn) | 69.6%
5 | CCCCc1ccc(C(=O)O)nc1 | 56.4%
6 | CN1C(=O)C(c2ccccc2)C(=O)N(c2ccccc2)c2cc(C(F)(F)F)ccc21 (stereo not drawn) | 66.3%
7 | COc1cc(C(C)(C)CCCC(C)C)cc(OC)c1OC | 61%
8 | CCN1CCN(Cc2nc3ccc([N+](=O)[O-])cc3c(=O)n2-c2ccccc2F)CC1 | 62.2%
9 | COc1ccccc1CN[C@H]1C2CCN(CC2)[C@H]1C(c1ccccc1)c1ccccc1 | 58.7%
10 | COC(=O)Nc1nc2ccccc2[nH]1 | 66.4%
11 | NC1(C(=O)O)CCP(=O)(O)CC1 (stereo not drawn) | 63.1%
12 | C[C@@]1(O)[C@H](O)[C@@H](CO)O[C@H]1n1ccc2c(N)ncnc21 | 68.5%
13 | C[C@H]1CC[C@]2(NC1)O[C@H]1C[C@H]3[C@@H]4CC[C@H]5C[C@@H](O)CC[C@]5(C)[C@H]4CC[C@]3(C)[C@H]1[C@@H]2C | 73.1%

Reference: the supplement of paper PMC10941209
